Among all 5,500 compounds or so, about 2,000 (36%) were called active. Another 18% or so got no clear call; they are omitted. Rule as the data show it: active = normalized growth mostly below about 0.91 (no sharp cut-off); inconclusive = no clear call, values can overlap the other calls; inactive = mostly above about 0.92. Some of the results follow.
Assay: chemical genetic growth profiling, strain panel (AID 1159580);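 also: tested at 20 µM; growth read once vehicle control cultures reached saturation at 30 °C; 1 = growth at the plate median or of vehicle wells; lower values mean less growth of the strain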
Settings: growth OD
[1] = S. cerevisiae deletion strains, locus YHR030C, strain SLT2, stronger effect = lower value
[2] = S. cerevisiae deletion strains, locus YHR079C, strain IRE1, stronger effect = lower value
[3] = S. cerevisiae deletion strains, locus YJL095W, strain BCK1, stronger effect = lower value
[4] = S. cerevisiae deletion strains, locus YJR066W, strain TOR1, stronger effect = lower value
[5] = S. cerevisiae deletion strains, locus YLR113W, strain HOG1, stronger effect = lower value
[6] = S. cerevisiae deletion strains, locus YNL183C, strain NPR1, stronger effect = lower value
[7] = S. cerevisiae deletion strains, locus YOR231W, strain MKK1, stronger effect = lower value
[8] = S. cerevisiae deletion strains, locus YPL256C, strain CLN2, stronger effect = lower value
[9] = S. cerevisiae deletion strains, locus YAL013W, strain DEP1, stronger effect = lower value
[10] = S. cerevisiae deletion strains, locus YBR229C, strain ROT2, stronger effect = lower value
[11] = S. cerevisiae deletion strains, locus YCL061C, strain MRC1, stronger effect = lower value
[12] = S. cerevisiae deletion strains, locus YDL101C, strain DUN1, stronger effect = lower value
[13] = S. cerevisiae deletion strains, locus YDR150W, strain NUM1, stronger effect = lower value
[14] = S. cerevisiae deletion strains, locus YEL061C, strain CIN8, stronger effect = lower value
[15] = S. cerevisiae deletion strains, locus YGR078C, strain PAC10, stronger effect = lower value
[16] = S. cerevisiae deletion strains, locus YHR087W, strain rtc3, stronger effect = lower value
[17] = S. cerevisiae deletion strains, locus YJR043C, strain POL32, stronger effect = lower value
[18] = S. cerevisiae deletion strains, locus YJR075W, strain HOC1, stronger effect = lower value
[19] = S. cerevisiae deletion strains, locus YLR039C, strain RIC1, stronger effect = lower value
[20] = S. cerevisiae deletion strains, locus YLR058C, strain SHM2 (second series), stronger effect = lower value
[21] = S. cerevisiae deletion strains, locus YLR085C, strain ARP6, stronger effect = lower value
[22] = S. cerevisiae deletion strains, locus YLR262C, strain YPT6, stronger effect = lower value
[23] = S. cerevisiae deletion strains, locus YML094W, strain GIM5, stronger effect = lower value
[24] = S. cerevisiae deletion strains, locus YMR219W, strain ESC1, stronger effect = lower value
[25] = S. cerevisiae deletion strains, locus YMR263W, strain SAP30, stronger effect = lower value
[26] = S. cerevisiae deletion strains, locus YNL153C, strain GIM3, stronger effect = lower value
[27] = S. cerevisiae deletion strains, locus YNL298W, strain CLA4 (second series), stronger effect = lower value
[28] = S. cerevisiae deletion strains, locus YNL322C, strain KRE1, stronger effect = lower value
[29] = S. cerevisiae deletion strains, locus YNR030W, strain Alg12, stronger effect = lower value
[30] = S. cerevisiae deletion strains, locus YPL055C, strain LGE1, stronger effect = lower value
[31] = S. cerevisiae deletion strains, locus YPL241C, strain CIN2, stronger effect = lower value
[32] = S. cerevisiae deletion strains, locus YPR135W, strain CTF4, stronger effect = lower value
[33] = S. cerevisiae deletion strains, locus YAR019C, strain CDC15, stronger effect = lower value
[34] = S. cerevisiae deletion strains, locus YBL105C, strain PKC1, stronger effect = lower value
[35] = S. cerevisiae deletion strains, locus YBR135W, strain CKS1, stronger effect = lower value
[36] = S. cerevisiae deletion strains, locus YBR136W, strain MEC1, stronger effect = lower value
[37] = S. cerevisiae deletion strains, locus YBR160W, strain CDC28, stronger effect = lower value
[38] = S. cerevisiae deletion strains, locus YDL017W, strain CDC7, stronger effect = lower value
[39] = S. cerevisiae deletion strains, locus YDL028C, strain MPS1, stronger effect = lower value
[40] = S. cerevisiae deletion strains, locus YDL108W, strain KIN28, stronger effect = lower value
[41] = S. cerevisiae deletion strains, locus YDL132W, strain cdc53, stronger effect = lower value
[42] = S. cerevisiae deletion strains, locus YDL214C, strain PRR2, stronger effect = lower value
[43] = S. cerevisiae deletion strains, locus YDR052C, strain DBF4, stronger effect = lower value
[44] = S. cerevisiae deletion strains, locus YDR054C, strain cdc34, stronger effect = lower value
[45] = S. cerevisiae deletion strains, locus YDR226W, strain ADK1, stronger effect = lower value
[46] = S. cerevisiae deletion strains, locus YDR477W, strain SNF1, stronger effect = lower value
[47] = S. cerevisiae deletion strains, locus YER123W, strain YCK3, stronger effect = lower value
[48] = S. cerevisiae deletion strains, locus YER133W, strain GLC7, stronger effect = lower value
[49] = S. cerevisiae deletion strains, locus YFL009W, strain cdc4, stronger effect = lower value
[50] = S. cerevisiae deletion strains, locus YFL029C, strain CAK1, stronger effect = lower value
[51] = S. cerevisiae deletion strains, locus YFR003C, strain YPI1, stronger effect = lower value
[52] = S. cerevisiae deletion strains, locus YFR019W, strain FAB1, stronger effect = lower value
[53] = S. cerevisiae deletion strains, locus YFR028C, strain CDC14, stronger effect = lower value
[54] = S. cerevisiae deletion strains, locus YGR040W, strain KSS1, stronger effect = lower value
[55] = S. cerevisiae deletion strains, locus YGR052W, strain FMP48, stronger effect = lower value
[56] = S. cerevisiae deletion strains, locus YGR092W, strain DBF2, stronger effect = lower value
[57] = S. cerevisiae deletion strains, locus YHR082C, strain KSP1, stronger effect = lower value
[58] = S. cerevisiae deletion strains, locus YHR205W, strain SCH9, stronger effect = lower value
[59] = S. cerevisiae deletion strains, locus YIL147C, strain SLN1, stronger effect = lower value
[60] = S. cerevisiae deletion strains, locus YJL128C, strain PBS2, stronger effect = lower value
[61] = S. cerevisiae deletion strains, locus YJL157C, strain FAR1, stronger effect = lower value
[62] = S. cerevisiae deletion strains, locus YJR016C, strain ILV3, stronger effect = lower value
[63] = S. cerevisiae deletion strains, locus YJR066W, strain TOR1 (second series), stronger effect = lower value
[64] = S. cerevisiae deletion strains, locus YKL048C, strain ELM1, stronger effect = lower value
[65] = S. cerevisiae deletion strains, locus YKL067W, strain YNK1, stronger effect = lower value
[66] = S. cerevisiae deletion strains, locus YKL101W, strain HSL1, stronger effect = lower value
[67] = S. cerevisiae deletion strains, locus YKL193C, strain SDS22, stronger effect = lower value
[68] = S. cerevisiae deletion strains, locus YKL203C, strain TOR2, stronger effect = lower value
[69] = S. cerevisiae deletion strains, locus YLR133W, strain CKI1, stronger effect = lower value
[70] = S. cerevisiae deletion strains, locus YLR403W, strain SFP1, stronger effect = lower value
[71] = S. cerevisiae deletion strains, locus YML070W, strain DAK1, stronger effect = lower value
[72] = S. cerevisiae deletion strains, locus YMR001C, strain CDC5, stronger effect = lower value
[73] = S. cerevisiae deletion strains, locus YMR205C, strain PFK2 (second series), stronger effect = lower value
[74] = S. cerevisiae deletion strains, locus YMR277W, strain FCP1, stronger effect = lower value
[75] = S. cerevisiae deletion strains, locus YNL006W, strain LST8, stronger effect = lower value
[76] = S. cerevisiae deletion strains, locus YNL020C, strain ARK1, stronger effect = lower value
[77] = S. cerevisiae deletion strains, locus YNL161W, strain CBK1, stronger effect = lower value
[78] = S. cerevisiae deletion strains, locus YNL207W, strain RIO2, stronger effect = lower value
[79] = S. cerevisiae deletion strains, locus YNL222W, strain SSU72, stronger effect = lower value
[80] = S. cerevisiae deletion strains, locus YNL307C, strain MCK1 (second series), stronger effect = lower value
[81] = S. cerevisiae deletion strains, locus YOL078W, strain AVO1, stronger effect = lower value
[82] = S. cerevisiae deletion strains, locus YOL136C, strain PFK27, stronger effect = lower value
[83] = S. cerevisiae deletion strains, locus YOR061W, strain CKA2, stronger effect = lower value
[84] = S. cerevisiae deletion strains, locus YOR119C, strain RIO1, stronger effect = lower value
[85] = S. cerevisiae deletion strains, locus YOR329C, strain SCD5, stronger effect = lower value
[86] = S. cerevisiae deletion strains, locus YPL031C, strain PHO85, stronger effect = lower value
[87] = S. cerevisiae deletion strains, locus YPL153C, strain RAD53, stronger effect = lower value
[88] = S. cerevisiae deletion strains, locus YPL204W, strain HRR25, stronger effect = lower value
[89] = S. cerevisiae deletion strains, locus YPL209C, strain IPL1, stronger effect = lower value
[90] = S. cerevisiae deletion strains, locus YPR025C, strain CCL1, stronger effect = lower value
[91] = S. cerevisiae deletion strains, locus YPR106W, strain ISR1, stronger effect = lower value
[92] = S. cerevisiae deletion strains, locus YPR111W, strain DBF20, stronger effect = lower value
[93] = S. cerevisiae deletion strains, strain NNK1, stronger effect = lower value
[94] = S. cerevisiae deletion strains, strain TSCII, stronger effect = lower value

Measured: normalized growth

C[n+]1ccccc1/C=N\O
inactive: [1] 0.981 | [2] 0.987 | [3] 0.996 | [4] 0.932 | [5] 0.997 | [6] 0.934 | [7] 1 | [8] 0.974

CN1C(=O)CN=C(c2ccccc2)c2ccccc21
inactive: [9] 1.01 | [10] 0.997 | [11] 0.999 | [12] 0.995 | [13] 0.86 | [14] 1 | [15] 1 | [1] 1.03 | [16] 0.995 | [17] 1.01 | [18] 0.994 | S. cerevisiae deletion strains, locus YKL190W, strain CNB1, stronger effect = lower value 1 | [19] 1.02 | [20] 1.01 | [21] 1.02 | [22] 1.01 | [23] 1 | [24] 1 | [25] 0.981 | S. cerevisiae deletion strains, locus YMR307W, strain GAS1, stronger effect = lower value 1.02 | [26] 1 | [27] 1.01 | [28] 0.991 | [29] 1.02 | [30] 0.854 | [31] 1.05 | [32] 0.979

Cc1cc(SCc2[nH]nc3oc(=O)cc(C)c23)c(Cl)cc1Cl
inactive: [33] 0.979 | [34] 0.993 | [35] 0.984 | [36] 0.987 | [37] 0.986 | [38] 0.988 | [39] 0.991 | [12] 0.989 | [40] 0.98 | [41] 0.987 | [42] 1.01 | [43] 0.981 | [44] 0.983 | [45] 0.972 | [46] 1.01 | [47] 0.993 | [48] 1.03 | [49] 0.984 | [50] 0.979 | [51] 0.994 | [52] 0.995 | [53] 0.99 | [54] 1.01 | [55] 1.03 | [56] 0.973 | [1] 1.1 | [2] 0.992 | [57] 1.13 | [58] 0.968 | [59] 0.979 | [3] 0.947 | [60] 0.933 | [61] 1 | [62] 0.994 | [63] 0.983 | [4] 1.05 | [64] 0.993 | [65] 1.01 | [66] 1.01 | [67] 0.982 | [68] 1.04 | [5] 1 | [69] 0.998 | [70] 0.996 | [71] 1.02 | [72] 0.99 | [73] 1.03 | [74] 0.981 | [75] 0.984 | [76] 0.981 | [77] 1.01 | [6] 1.05 | [78] 0.986 | [79] 0.979 | [80] 0.994 | [81] 0.998 | [82] 1.01 | [83] 0.973 | [84] 1.08 | [7] 0.985 | [85] 0.989 | [86] 0.988 | [87] 0.987 | [88] 0.97 | [89] 0.991 | [8] 1.08 | [90] 0.99 | [91] 1 | [92] 0.974 | [93] 0.985 | [94] 0.98

O=C(Oc1cc(Cl)c(Cl)cc1Cl)C1c2ccccc2Oc2ccccc21
inactive: [33] 0.953 | [34] 0.943 | [35] 0.944 | [36] 0.937 | [37] 0.94 | [38] 0.937 | [39] 0.943 | [12] 0.945 | [40] 0.941 | [41] 0.934 | [42] 0.95 | [43] 0.96 | [44] 0.927 | [45] 0.963 | [46] 0.912 | [47] 0.961 | [48] 0.982 | [49] 0.933 | [50] 0.95 | [51] 0.941 | [52] 0.996 | [53] 0.949 | [54] 0.907 | [55] 0.924 | [56] 0.655 | [2] 0.829 | [57] 0.976 | [58] 0.924 | [59] 0.936 | [3] 0.862 | [60] 0.887 | [61] 0.979 | [62] 0.945 | [63] 0.865 | [4] 0.93 | [64] 0.883 | [65] 0.951 | [66] 0.9 | [67] 0.958 | [68] 0.958 | [69] 0.981 | [70] 0.957 | [71] 0.962 | [72] 0.951 | [73] 0.971 | [74] 0.96 | [75] 0.945 | [76] 0.986 | [77] 0.94 | [6] 0.884 | [78] 0.925 | [79] 0.942 | [80] 0.9 | [81] 0.959 | [82] 0.976 | [83] 0.995 | [84] 0.988 | [7] 0.856 | [85] 0.943 | [86] 0.903 | [87] 0.904 | [88] 0.867 | [89] 0.938 | [90] 0.939 | [91] 0.931 | [92] 0.901 | [93] 0.927 | [94] 0.944
active: [1] 0.75 | [5] 0.758 | [8] 0.821

O=C(O)C1c2ccccc2Oc2ccccc21
inactive: [9] 0.999 | [10] 0.993 | [11] 0.99 | [12] 1 | S. cerevisiae deletion strains, locus YDL134C, strain PPH21, stronger effect = lower value 1 | [13] 0.962 | [14] 0.996 | [15] 0.984 | [1] 0.987 | [16] 0.971 | S. cerevisiae deletion strains, locus YJL187C, strain SWE1, stronger effect = lower value 0.992 | [17] 1 | [18] 0.975 | [19] 0.984 | [20] 0.998 | [21] 0.969 | [22] 1 | [23] 1.03 | [24] 0.989 | [25] 1.01 | S. cerevisiae deletion strains, locus YNL128W, strain TEP1, stronger effect = lower value 1.01 | [26] 0.983 | [27] 0.993 | [28] 0.976 | [29] 1.01 | [30] 0.964 | [31] 0.971 | [32] 1.03 | S. cerevisiae strains, strain wild type, stronger effect = lower value 1.01

From PubChem BioAssay AID1159580 (chemical genetic matrix, 2015)
